Structures can show the parent of a compound that is named as a salt. ± gives the standard deviation of the averaged measurements. Over roughly 1,900 compounds, “normalised cell viability (NPI; 0 = phenylarsine oxide control, 1 = DMSO control)” has its median near 1; the lowest 2% begin near 0.039. The sample holds the lowest values, similar compounds and a random draw of the others, so the mix is not that of the screen.
System: NCI-H1944
Assay: normalised cell viability (NPI; 0 = phenylarsine oxide control, 1 = DMSO control) (fraction of DMSO control); NCI-H1944 is a non-small cell lung cancer line; higher = more viable cells (less compound toxicity)
Conditions: 6 days
[1] = glucocorticoid arm: hydrocortisone 2.75 uM co-treatment, compound 1 µM
[2] = glucocorticoid arm: hydrocortisone 2.75 uM co-treatment, compound 5 µM
[3] = glucocorticoid arm: hydrocortisone 2.75 uM pre-treated 2 days and continued, compound 1 µM
[4] = glucocorticoid arm: hydrocortisone 2.75 uM pre-treated 2 days and continued, compound 5 µM
[5] = glucocorticoid arm: vehicle, compound 1 µM
[6] = glucocorticoid arm: vehicle, compound 5 µM
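Note: CTB read-out in 384-well plates, triplicate wells, NPI normalised per plate against 1 µM phenylarsine oxide (0) and 0.1% DMSO (1) controls.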

Compound: CC(C)C[C@H](NC(=O)[C@H](Cc1ccccc1)NC(=O)c1cnccn1)B(O)O [Bortezomib]
- normalised cell viability [1]: 0.281 ± 0.011
- normalised cell viability [2]: 0.0356 ± 0.0084
- normalised cell viability [3]: 0.669 ± 0.035
- normalised cell viability [4]: 0.28 ± 0.054
- normalised cell viability [5]: 0.00407 ± 0.00064
- normalised cell viability [6]: 0.00157 ± 0.00063

Compound: C#C[C@]1(O)CC[C@H]2[C@@H]3CCC4=Cc5oncc5C[C@]4(C)[C@H]3CC[C@@]21C [Danazol]
- normalised cell viability [1]: 0.998 ± 0.001
- normalised cell viability [2]: 1 ± 0.021
- normalised cell viability [3]: 0.991 ± 0.022
- normalised cell viability [4]: 1.01 ± 0.027
- normalised cell viability [5]: 1.007 ± 0.0058
- normalised cell viability [6]: 1.013 ± 0.0058

Compound: C[C@]12CC[C@H](O)CC1=CC[C@@H]1[C@@H]2CC[C@]2(C)C(c3cccnc3)=CC[C@@H]12 [Abiraterone]
- normalised cell viability [1]: 1.043 ± 0.0058
- normalised cell viability [2]: 1.18 ± 0.023
- normalised cell viability [3]: 1.05
- normalised cell viability [4]: 1.11 ± 0.025
- normalised cell viability [5]: 0.848 ± 0.021
- normalised cell viability [6]: 1.05 ± 0.011

Compound: O=C(NCCCNc1nc(Nc2cccc(NC(=O)N3CCCC3)c2)ncc1I)c1cccs1
- normalised cell viability [1]: 0.9797 ± 0.0095
- normalised cell viability [2]: 0.993 ± 0.027
- normalised cell viability [3]: 0.9587 ± 0.0025
- normalised cell viability [4]: 1.05 ± 0.017
- normalised cell viability [5]: 0.71 ± 0.01
- normalised cell viability [6]: 0.3133 ± 0.0023

Compound: c1ccc2c(-c3cnn4cc(-c5ccc(N6CCNCC6)cc5)cnc34)ccnc2c1
- normalised cell viability [1]: 1.043 ± 0.0058
- normalised cell viability [2]: 0.832 ± 0.14
- normalised cell viability [3]: 1.04 ± 0.01
- normalised cell viability [4]: 1.09 ± 0.021
- normalised cell viability [5]: 1.01 ± 0.011
- normalised cell viability [6]: 0.0214 ± 0.0048

Compound: Nc1ncnc2c1nc(Br)n2C1OC2COP(=O)(O)O[C@@H]2C1O (stereo not given in full) [8-Bromo-cAMP sodium]
- normalised cell viability [1]: 0.9863 ± 0.004
- normalised cell viability [2]: 0.901 ± 0.017
- normalised cell viability [3]: 0.983 ± 0.001
- normalised cell viability [4]: 0.96 ± 0.016
- normalised cell viability [5]: 0.9617 ± 0.0067
- normalised cell viability [6]: 0.9647 ± 0.0093

Compound: Cc1nn(-c2ccccc2)c(C)c1C=NN1CCN(Cc2ccccc2)CC1
- normalised cell viability [1]: 1.01 ± 0.01
- normalised cell viability [2]: 0.991 ± 0.05
- normalised cell viability [3]: 1.02 ± 0.011
- normalised cell viability [4]: 0.9927 ± 0.0078
- normalised cell viability [5]: 0.9987 ± 0.0023
- normalised cell viability [6]: 0.996 ± 0.013

Compound: CNC(CC(=O)O)C(=O)O [NMDA (N-Methyl-D-aspartic acid)]
- normalised cell viability [1]: 1.006 ± 0.0069
- normalised cell viability [2]: 1.03 ± 0.037
- normalised cell viability [3]: 1.01 ± 0.032
- normalised cell viability [4]: 1.01 ± 0.013
- normalised cell viability [5]: 1.003 ± 0.0058
- normalised cell viability [6]: 0.9973 ± 0.0025

Compound: FC(F)(F)c1cc(COC2CCCNC2c2ccccc2)cc(C(F)(F)F)c1 [L-733,060 hydrochloride]
- normalised cell viability [1]: 0.9863 ± 0.0067
- normalised cell viability [2]: 0.843 ± 0.034
- normalised cell viability [3]: 1 ± 0.014
- normalised cell viability [4]: 0.993 ± 0.076
- normalised cell viability [5]: 0.9957 ± 0.0067
- normalised cell viability [6]: 0.928 ± 0.076

Compound: N/C(=N\C(=O)c1nc(Cl)c(N)nc1N)NCc1ccccc1 [Benzamil hydrochloride]
- normalised cell viability [1]: 1.023 ± 0.0058
- normalised cell viability [2]: 1.04 ± 0.01
- normalised cell viability [3]: 1.03 ± 0.011
- normalised cell viability [4]: 1.05 ± 0.028
- normalised cell viability [5]: 0.9897 ± 0.0045
- normalised cell viability [6]: 1.02 ± 0.016

Compound: N=C(N)NC(=O)c1nc(Cl)c(N)nc1N [Amiloride hydrochloride]
- normalised cell viability [1]: 0.9737 ± 0.006
- normalised cell viability [2]: 0.966 ± 0.023
- normalised cell viability [3]: 0.991 ± 0.0052
- normalised cell viability [4]: 0.992 ± 0.025
- normalised cell viability [5]: 0.9947 ± 0.0084
- normalised cell viability [6]: 1.003 ± 0.0064

Compound: N/C(=N\C(=O)c1nc(Cl)c(N)nc1N)NCc1ccc(Cl)c(Cl)c1 [3',4'-Dichlorobenzamil hydrochloride]
- normalised cell viability [1]: 0.99 ± 0.0089
- normalised cell viability [2]: 0.0646 ± 0.03
- normalised cell viability [3]: 0.998 ± 0.013
- normalised cell viability [4]: 0.862 ± 0.014
- normalised cell viability [5]: 0.98667 ± 0.00058
- normalised cell viability [6]: 0.0118 ± 0.0064

Compound: CCCCCCCCCCCCCCCCCC(=O)NCC(COP(=O)([O-])OCC[N+](C)(C)C)OCC (racemic) [rac-2-Ethoxy-3-octadecanamido-1-propylphosphocholine]
- normalised cell viability [1]: 1.017 ± 0.0058
- normalised cell viability [2]: 1.04 ± 0.011
- normalised cell viability [3]: 1.01 ± 0.011
- normalised cell viability [4]: 1.04 ± 0.021
- normalised cell viability [5]: 0.9997 ± 0.0091
- normalised cell viability [6]: 1.002 ± 0.0067

Compound: CCCCOc1cc(CC2CNC(=O)N2)ccc1OC (stereo not given)
- normalised cell viability [1]: 1.01 ± 0.01
- normalised cell viability [2]: 1.01 ± 0.021
- normalised cell viability [3]: 1.01 ± 0.011
- normalised cell viability [4]: 1.01 ± 0.021
- normalised cell viability [5]: 1.013 ± 0.0058
- normalised cell viability [6]: 1.013 ± 0.0058

Compound: COC(=O)C[C@](O)(CCCC(C)(C)O)C(=O)O[C@@H]1C(OC)=C[C@]23CCCN2CCc2cc4c(cc2[C@H]13)OCO4 [Omacetaxine mepesuccinate]
- normalised cell viability [1]: 0.00277 ± 0.001
- normalised cell viability [2]: 1.08 ± 0.026
- normalised cell viability [3]: 0.0391 ± 0.002
- normalised cell viability [4]: 1.03 ± 0.021
- normalised cell viability [5]: 0.00151 ± 0.00092
- normalised cell viability [6]: 1.017 ± 0.0058

Compound: O=c1[nH]c2cc(Cl)c(Cl)cc2[nH]c1=O [6,7-Dichloroquinoxaline-2,3-dione]
- normalised cell viability [1]: 1.01 ± 0.011
- normalised cell viability [2]: 1.04 ± 0.011
- normalised cell viability [3]: 1.003 ± 0.0061
- normalised cell viability [4]: 1.04 ± 0.021
- normalised cell viability [5]: 0.989 ± 0.007
- normalised cell viability [6]: 1.002 ± 0.0068

Compound: NC(=O)c1cc[n+](CC2=C(C(=O)O)N3C(=O)[C@@H](NC(=O)C(c4ccccc4)S(=O)(=O)[O-])[C@H]3SC2)cc1 (stereo not given in full) [Cefsulodin sodium salt hydrate]
- normalised cell viability [1]: 1.01
- normalised cell viability [2]: 1.013 ± 0.0058
- normalised cell viability [3]: 1.02
- normalised cell viability [4]: 1.01 ± 0.014
- normalised cell viability [5]: 0.997 ± 0.013
- normalised cell viability [6]: 0.9997 ± 0.0096

Compound: CCc1cnn2c(NCc3ccc[n+]([O-])c3)cc(N3CCCC[C@H]3CCO)nc12
- normalised cell viability [1]: 0.0547 ± 0.0038
- normalised cell viability [2]: 0.0409 ± 0.0039
- normalised cell viability [3]: 0.144 ± 0.004
- normalised cell viability [4]: 0.153 ± 0.0068
- normalised cell viability [5]: 0.0139 ± 0.0022
- normalised cell viability [6]: 0.00878 ± 0.0013

Compound: Oc1cc2c(cc1O)C(c1ccccc1)CNCC2 (racemic)
- normalised cell viability [1]: 0.987 ± 0.014
- normalised cell viability [2]: 0.982 ± 0.013
- normalised cell viability [3]: 0.982 ± 0.023
- normalised cell viability [4]: 0.972 ± 0.011
- normalised cell viability [5]: 0.992 ± 0.0044
- normalised cell viability [6]: 0.9913 ± 0.0021

Compound: OC(CN1CCC(Cc2ccc(F)cc2)CC1)c1ccc(Cl)cc1 (stereo not given) [Eliprodil]
- normalised cell viability [1]: 0.9487 ± 0.0064
- normalised cell viability [2]: 0.9277 ± 0.0051
- normalised cell viability [3]: 0.9827 ± 0.0091
- normalised cell viability [4]: 0.971 ± 0.0076
- normalised cell viability [5]: 0.9973 ± 0.0046
- normalised cell viability [6]: 0.9967 ± 0.0058

Compound: Nc1ccccc1NC(=O)c1ccc(CNC(=O)OCc2cccnc2)cc1 [Entinostat (MS-275)]
- normalised cell viability [1]: 1.05 ± 0.015
- normalised cell viability [2]: 0.184 ± 0.004
- normalised cell viability [3]: 1.023 ± 0.0058
- normalised cell viability [4]: 0.302 ± 0.018
- normalised cell viability [5]: 0.866 ± 0.026
- normalised cell viability [6]: 0.02 ± 0.0035

Compound: Nc1ccccc1NC(=O)c1ccc(CNC(=O)OCc2cccnc2)cc1 [Entinostat]
- normalised cell viability [1]: 0.925 ± 0.019
- normalised cell viability [2]: 0.0313 ± 0.0074
- normalised cell viability [3]: 0.962 ± 0.013
- normalised cell viability [4]: 0.0766 ± 0.011
- normalised cell viability [5]: 0.348 ± 0.03
- normalised cell viability [6]: 0.00136 ± 0.00059

Compound: COc1ccc(C(=O)NCc2cccnc2)cc1C(=O)NCc1cccnc1 [Picotamide]
- normalised cell viability [1]: 0.989 ± 0.017
- normalised cell viability [2]: 0.992 ± 0.004
- normalised cell viability [3]: 0.867 ± 0.26
- normalised cell viability [4]: 1 ± 0.016
- normalised cell viability [5]: 1.007 ± 0.0058
- normalised cell viability [6]: 1.003 ± 0.0064

Compound: Cc1cc(NC(=O)c2cccc(NC(=O)/C=C/CN(C)C)c2)ccc1Nc1nccc(-c2cccnc2)n1
- normalised cell viability [1]: 0.989 ± 0.016
- normalised cell viability [2]: 0.943 ± 0.017
- normalised cell viability [3]: 1.007 ± 0.0058
- normalised cell viability [4]: 0.917 ± 0.026
- normalised cell viability [5]: 0.959 ± 0.011
- normalised cell viability [6]: 0.702 ± 0.033

Compound: Cc1ccc(NC(=O)c2ccc(CN3CCN(C)CC3)cc2)cc1Nc1nccc(-c2cccnc2)n1
- normalised cell viability [1]: 1.043 ± 0.0058
- normalised cell viability [2]: 1.1 ± 0.032
- normalised cell viability [3]: 1.04 ± 0.011
- normalised cell viability [4]: 1.05 ± 0.01
- normalised cell viability [5]: 0.9957 ± 0.004
- normalised cell viability [6]: 1 ± 0.014

Compound: Nc1ccccc1NC(=O)c1ccc(CNc2nccc(-c3cccnc3)n2)cc1 [Mocetinostat (MGCD0103)]
- normalised cell viability [1]: 1.033 ± 0.0058
- normalised cell viability [2]: 0.00494 ± 0.0024
- normalised cell viability [3]: 1.02 ± 0.02
- normalised cell viability [4]: 0.0153 ± 0.0051
- normalised cell viability [5]: 0.585 ± 0.02
- normalised cell viability [6]: 0.00194 ± 0.00024

Compound: CC(=O)Nc1ccc(C(=O)Nc2ccccc2N)cc1
- normalised cell viability [1]: 1.02 ± 0.011
- normalised cell viability [2]: 1.063 ± 0.0058
- normalised cell viability [3]: 1.033 ± 0.0058
- normalised cell viability [4]: 1.06 ± 0.011
- normalised cell viability [5]: 0.9833 ± 0.0057
- normalised cell viability [6]: 0.906 ± 0.052

Compound: Cc1ccc(NC(=O)c2ccc(CN3CCN(C)CC3)cc2)cc1Nc1nccc(-c2cccnc2)n1 [Imatinib Mesylate]
- normalised cell viability [1]: 1.05 ± 0.015
- normalised cell viability [2]: 1.14 ± 0.021
- normalised cell viability [3]: 1.05 ± 0.015
- normalised cell viability [4]: 1.1 ± 0.032
- normalised cell viability [5]: 1.01 ± 0.01
- normalised cell viability [6]: 1.03 ± 0.011

Compound: Cc1ccc(NC(=O)c2ccc(CN3CCN(C)CC3)cc2)cc1Nc1nccc(-c2cccnc2)n1 [Imatinib (Gleevec)]
- normalised cell viability [1]: 1.05 ± 0.017
- normalised cell viability [2]: 1.14 ± 0.015
- normalised cell viability [3]: 1.037 ± 0.0058
- normalised cell viability [4]: 1.1 ± 0.01
- normalised cell viability [5]: 1.01 ± 0.015
- normalised cell viability [6]: 1.033 ± 0.0058

Compound: CC(=O)Nc1ccc(C(=O)Nc2ccccc2N)cc1 [CI994 (Tacedinaline)]
- normalised cell viability [1]: 0.9813 ± 0.0093
- normalised cell viability [2]: 1.03 ± 0.029
- normalised cell viability [3]: 0.999 ± 0.012
- normalised cell viability [4]: 1.02 ± 0.02
- normalised cell viability [5]: 0.9707 ± 0.0072
- normalised cell viability [6]: 0.9157 ± 0.008
